Outcome and AC50 data for ten compounds are collected here from PubChem BioAssay (EPA / NIEHS).

Activity calls are given as the source filed them. Rule for the calls: active = hit-call score of the fitted dose curve at least 0.9, where 1 is the maximum; inactive = score below 0.9.

The assay can be described thus: CCTE_Shafer_MEA_dev_interburst_interval_mean: CCTE's Neural Network Formation Assay for Mean Interburst Interval, Shafer Lab (AID 2284046). The protocol:
CCTE_Shafer_MEA_dev assay is conducted using Axion Biosystems 48 well microelectrode array (MEA) plates and Maestro recording system. Each well of the MEA plate contains a grid of 16 microelectrodes embedded in the culture surface. Electrically active cells, such as neurons, can be cultured over the electrodes, and electrical activity in these cells can be recorded extracellularly. The spontaneous firing of neurons is captured from each electrode on a microsecond timescale providing both temporally and spatially precise data. […] The CCTE_Shafer_MEA_dev assay uses primary cultures of rat cortical neurons. Recordings are made on days post-plating 5, 7, 9 and 12. As these cultures mature over time, neural networks develop functional activity and form cohesive networks in which electrical activity can be highly coordinated. CCTE_Shafer_MEA_dev_interburst_interval_mean is 1 of 19 assay components of the CCTE_Shafer_MEA_dev assay. It measures the average time interval between consecutive single-electrode bursts (temporally-clustered groups of action potential firing) during a recording in a microelectrode array (MEA) using Axion Biosystems Maestro 768 channel amplifier with the AxIS adaptive spike detector. The mean inter-burst interval is averaged across the actively bursting electrodes to report a well-mean value. To collapse across multiple recordings made on days post-plating 5, 7, 9 and 12, the trapezoidal area-under-the-curve of the component is calculated.Data from the assay component CCTE_Shafer_MEA_dev_interburst_interval_mean was analyzed into 1 assay endpoint. This assay endpoint, CCTE_Shafer_MEA_dev_interburst_interval_mean, was analyzed in the negative analysis fitting direction relative to DMSO as the negative control and baseline of activity. Using a type of functional reporter, gain or loss-of-signal activity can be used to understand electrical activity.
On the day prior to culture, each well was coated thoroughly with 150 uL of 0.05% polyethyleneimine (PEI, Sigma Cat P3143) in 50 mM HEPES (Sigma Cat H7523) at a pH of 8. The plate was incubated at 37C for one hour. PEI was rinsed out with 500 uL of sterile water three times. Plates were stored at 4C until the day of culture. This culture was plated at a seeding density of 1.5 x 10^5 cells/well on a 48-well MEA plate, prepared as described above. Cells were administered via a 25 uL media/laminin ([…]; Sigma Cat L2020-1MG) drop directly onto the microelectrode array, as adding the cells with the laminin results in better attachment than pre-coating with laminin. After 2 hours, an additional 475 uL of cortical media was added and the cells returned to the incubator. Exposure starts at day 0 of plating and is continued over twelve days of network development until the experiment is terminated. Cells are fed with fresh medium on DIV 5 and 9, following the recordings on those days. The entire volume of media in the well is exchanged and any vehicle or compound treatment is renewed. Complete details are found in OP-NHEERL/ISTD/SBB/TJS/2015-03-r0 (available on request, email shafer.tim@epa.gov). Measurement of the electrical activity is non-invasive, and recordings can be made from the same plate over multiple different days of the culture. In cortical neurons, this allows for the measurement of extracellular action potentials over the period during which networks form in the MEA plate.
As to `O=P(OC(CCl)CCl)(OC(CCl)CCl)OC(CCl)CCl`, the outcome was inactive.

For `Cn1c(=O)c2c(ncn2C)n(C)c1=O`, the compound was classed as inactive. As for `O=C1CCC(N2C(=O)c3ccccc3C2=O)C(=O)N1` (stereo not given), the call was inactive. `Nc1nc2ncc(CNc3ccc(C(=O)N[C@@H](CCC(=O)O)C(=O)O)cc3)nc2c(=O)[nH]1`: the call was inactive. The same measure, in the same setting: under `COc1ccc(-n2nc(C(F)F)cc2-c2ccc(S(C)=O)cc2)cc1` (stereo not given) stands “inactive”. In the case of `CC[C@H](C)C(=O)O[C@H]1C[C@@H](C)C=C2C=C[C@H](C)[C@H](CC[C@@H]3C[C@@H](O)CC(=O)O3)[C@H]21`, the AC50 (commonly the concentration giving half of the maximal activity seen) is 2.9 µM (active).

Regarding `CNCc1ccc(NC(=O)c2c[nH]c3c2C(=O)CCC3)cc1`, the outcome was inactive. For `NC(=O)NO`, the compound was called inactive. On the same count and under the same terms, under `CC[C@H]1OC(=O)[C@H](C)[C@@H](O[C@H]2C[C@@](C)(OC)[C@@H](O)[C@H](C)O2)[C@H](C)[C@@H](O[C@@H]2O[C@H](C)C[C@H](N(C)C)[C@H]2O)[C@](C)(O)C[C@@H](C)C(=O)[C@H](C)[C@@H](O)[C@]1(C)O` stands “inactive”.

On to `CCC(C)(C)C(=O)O[C@H]1C[C@@H](C)C=C2C=C[C@H](C)[C@H](CC[C@@H]3C[C@@H](O)CC(=O)O3)[C@H]21`, for which the AC50 is 0.887 µM (active).
